# Unmarked numbers belong to inactive results. Results filed as inconclusive are left out. A call without a number means that no potency is given here. The source made the active and inactive calls. Calls follow the shape of the dose curve; as a rule, active = well fitted curve in the direction sought with a large enough effect in the repeat runs; inconclusive = weak or mixed curves; inactive = no such curve, though single readings can be large; an effect the other way counts as inactive or inconclusive.
# Assays:
# [1] = qHTS RealTime-Glo MT Cell Viability Assay in HEK293 cells - 32 hour (AID 1224868); also: top concentration of the series differs between compounds; nearly all actives have a fitted effect of over 50% in size
# In short: (§1)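 Quantitative high-throughput screen of the Tox21 10K library in HEK293: cells and RealTime-Glo reagents plated together, compound added at 5 h, luminescence monitored through 40 h at 37 C.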
# [2] = A CellTox Green Cytotoxicity Assay to monitor cytotoxicity in HEK293 cells - 0 hour (AID 1224869); also: nearly all actives have a fitted effect of over 50% in size
# In short: (§2)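 HEK293 cells, 600/well, were preincubated 5 hours and then exposed to compounds at 37 C for up to 40 hours. A cell-impermeant cyanine dye staining dead-cell DNA was read by fluorescence at 0, 8, 16, 24, 32 and 40 h time points.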
# [3] = qHTS RealTime-Glo MT Cell Viability Assay in HepG2 cells - 40 hour (AID 1224870); also: nearly all actives have a fitted effect of over 50% in size
# In short: (§3)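 HepG2 cells mixed with RealTime-Glo MT reagents (NanoLuc plus cell-permeant prosubstrate) were seeded at 600 cells/well, incubated 5 h at 37 C/5% CO2, then pinned with compounds in DMSO; nonlytic luminescence tracked viability during 40 h treatment.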
# [4] = A CellTox Green Cytotoxicity Assay to monitor cytotoxicity in HEK293 cells - 40 hour (AID 1224871); also: nearly all actives have a fitted effect of over 45% in size
# In short: as §2
# [5] = qHTS RealTime-Glo MT Cell Viability Assay in HEK293 cells - 16 hour (AID 1224872); also: top concentration of the series differs between compounds; nearly all actives have a fitted effect of over 50% in size
# In short: as §1
# [6] = qHTS RealTime-Glo MT Cell Viability Assay in HepG2 cells - 8 hour (AID 1224873); also: nearly all actives have a fitted effect of over 55% in size
# In short: as §3
# [7] = qHTS RealTime-Glo MT Cell Viability Assay in HEK293 cells - 40 hour (AID 1224874); details: RealTime-Glo luminescence, hits give low values; also: nearly all actives have a fitted effect of over 50% in size
# In short: (§4)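 600 cells/well were plated with the nonlytic NanoLuc/prosubstrate reagent, pre-incubated 5 h, then given 23 nL of compound in DMSO. Incubation at 37 C for 40 h, with luminescence from viable-cell-reduced substrate read repeatedly from 0 h.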
# [8] = A CellTox Green Cytotoxicity Assay to monitor cytotoxicity in HEK293 cells - 24 hour (AID 1224875); also: series mostly up to about 77 µM; nearly all actives have a fitted effect of over 45% in size
# In short: as §2
# [9] = A CellTox Green Cytotoxicity Assay to monitor cytotoxicity in HepG2 cells - 16 hour (AID 1224876); also: nearly all actives have a fitted effect of over 45% in size; also: potency is read from the fitted curve at half-maximal effect
# In short: (§5)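 HepG2 cells, 600/well, preincubated 5 h with CellTox Green dye, then exposed to Tox21 compounds in DMSO at 37 C for up to 40 h. Dead-cell DNA fluorescence read at the indicated time point.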
# [10] = qHTS RealTime-Glo MT Cell Viability Assay in HepG2 cells - 32 hour (AID 1224877); also: nearly all actives have a fitted effect of over 55% in size
# In short: (§6)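 Compound treatment began 5 h after plating HepG2 cells (600/well) with NanoLuc luciferase and prosubstrate. Plates stayed at 37 C for 40 h; luminescence was captured at six time points, 0 h through 40 h.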
# [11] = A CellTox Green Cytotoxicity Assay to monitor cytotoxicity in HepG2 cells - 24 hour (AID 1224878); also: nearly all actives have a fitted effect of over 45% in size
# In short: as §5
# [12] = A CellTox Green Cytotoxicity Assay to monitor cytotoxicity in HepG2 cells - 40 hour (AID 1224879); also: nearly all actives have a fitted effect of over 40% in size
# In short: as §5
# [13] = qHTS RealTime-Glo MT Cell Viability Assay in HEK293 cells - 0 hour (AID 1224880)
# In short: as §4
# [14] = A CellTox Green Cytotoxicity Assay to monitor cytotoxicity in HEK293 cells - 32 hour (AID 1224881); also: nearly all actives have a fitted effect of over 40% in size
# In short: as §2
# [15] = A CellTox Green Cytotoxicity Assay to monitor cytotoxicity in HepG2 cells - 0 hour (AID 1224882); also: nearly all actives have a fitted effect of over 35% in size
# In short: as §5
# [16] = A CellTox Green Cytotoxicity Assay to monitor cytotoxicity in HepG2 cells - 32 hour (AID 1224883); also: nearly all actives have a fitted effect of over 50% in size
# In short: as §5
# [17] = A CellTox Green Cytotoxicity Assay to monitor cytotoxicity in HEK293 cells - 8 hour (AID 1224884); also: nearly all actives have a fitted effect of over 35% in size
# In short: as §2
# [18] = qHTS RealTime-Glo MT Cell Viability Assay in HepG2 cells - 16 hour (AID 1224885); also: nearly all actives have a fitted effect of over 50% in size
# In short: as §6
# [19] = qHTS RealTime-Glo MT Cell Viability Assay in HEK293 cells - 24 hour (AID 1224886)
# In short: as §1
# [20] = qHTS RealTime-Glo MT Cell Viability Assay in HEK293 cells - 8 hour (AID 1224887)
# In short: as §4
compound,measurement,setting,value
COC(C)(C)CC(C)=O,outcome,[1],inactive
same,outcome,[2],inactive
same,outcome,[3],inactive
same,Potency,[4],inactive
same,outcome,[5],inactive
same,outcome,[6],inactive
same,max response,[7],1.4%
same,Potency,[8],inactive
same,Potency,[9],inactive
same,outcome,[10],inactive
same,Potency,[11],inactive
same,Potency,[12],inactive
same,Potency,[13],inactive
same,Potency,[14],inactive
same,Potency,[15],inactive
same,Potency,[16],inactive
same,Potency,[17],inactive
same,outcome,[18],inactive
same,outcome,[19],inactive
same,outcome,[20],inactive
NC[C@H]1O[C@H](O[C@H]2[C@H](O)[C@@H](O[C@H]3O[C@H](CO)[C@@H](O)[C@H](N)[C@H]3O)[C@H](N)C[C@@H]2N)[C@H](N)[C@@H](O)[C@@H]1O,"activity change, negative = cytotoxic",[1],4.09% [at 15.8 µM]
same,cytotoxicity,[2],-1.07% [at 15.8 µM]
same,"activity change, negative = cytotoxic",[3],0.593% [at 15.8 µM]
same,cytotoxicity increase,[4],-1.49% [at 15.8 µM]
same,"activity change, negative = cytotoxicity",[5],6.75% [at 15.8 µM]
same,"viability change, negative = cytotoxic",[6],4% [at 15.8 µM]
same,max response,[7],5.23%
same,activity change,[8],"0.657% [at 15.8 µM, hits give high values]"
same,cytotoxicity increase,[9],0.586% [at 15.8 µM]
same,"activity change, negative = cytotoxic",[10],3.63% [at 15.8 µM]
same,cytotoxicity,[11],-0.281% [at 15.8 µM]
same,cytotoxicity increase,[12],-4.11% [at 15.8 µM]
same,"activity change, negative = cytotoxicity",[13],-0.44% [at 15.8 µM]
same,cytotoxicity increase,[14],-0.0128% [at 15.8 µM]
same,cytotoxicity,[15],1.75% [at 15.8 µM]
same,cytotoxicity increase,[16],-2.59% [at 15.8 µM]
same,cytotoxicity increase,[17],1.34% [at 15.8 µM]
same,"activity change, negative = cytotoxic",[18],3.1% [at 15.8 µM]
same,"activity change, negative = cytotoxicity",[19],5.12% [at 15.8 µM]
same,"activity change, negative = cytotoxicity",[20],14.7% [at 15.8 µM]
Cc1ccc2ccccc2n1,outcome,[1],inactive
same,outcome,[2],inactive
same,outcome,[3],inactive
same,Potency,[4],inactive
same,outcome,[5],inactive
same,outcome,[6],inactive
same,max response,[7],18.8%
same,Potency,[8],inactive
same,Potency,[9],138 nM (active)
same,outcome,[10],inactive
same,Potency,[11],inactive
same,Potency,[12],inactive
same,Potency,[13],inactive
same,Potency,[14],inactive
same,Potency,[15],inactive
same,Potency,[16],inactive
same,Potency,[17],inactive
same,outcome,[18],inactive
same,outcome,[19],inactive
same,outcome,[20],inactive
Cc1cccc(N)n1,outcome,[1],inactive
same,outcome,[2],inactive
same,outcome,[3],inactive
same,Potency,[4],inactive
same,outcome,[5],inactive
same,outcome,[6],inactive
same,max response,[7],-4.06%
same,Potency,[8],inactive
same,Potency,[9],inactive
same,outcome,[10],inactive
same,Potency,[11],inactive
same,Potency,[12],inactive
same,Potency,[13],inactive
same,Potency,[14],inactive
same,Potency,[15],inactive
same,Potency,[16],inactive
same,Potency,[17],inactive
same,outcome,[18],inactive
same,outcome,[19],inactive
same,outcome,[20],inactive
CN(C)CCc1c[nH]c2ccc(CS(=O)(=O)N3CCCC3)cc12,outcome,[1],inactive
same,outcome,[2],inactive
same,outcome,[3],inactive
same,Potency,[4],inactive
same,outcome,[5],inactive
same,outcome,[6],inactive
same,max response,[7],7.03%
same,Potency,[8],inactive
same,Potency,[9],inactive
same,outcome,[10],inactive
same,Potency,[11],inactive
same,Potency,[12],inactive
same,Potency,[13],inactive
same,Potency,[14],inactive
same,Potency,[15],inactive
same,Potency,[16],inactive
same,Potency,[17],inactive
same,outcome,[18],inactive
same,outcome,[19],inactive
CC(CN1CC(=O)NC(=O)C1)N1CC(=O)NC(=O)C1 (stereo not drawn),outcome,[1],inactive
same,outcome,[2],inactive
same,outcome,[3],inactive
same,Potency,[4],inactive
same,outcome,[5],inactive
same,outcome,[6],inactive
same,max response,[7],-4.03%
same,Potency,[8],inactive
same,Potency,[9],inactive
same,outcome,[10],inactive
same,Potency,[11],inactive
same,Potency,[12],inactive
same,Potency,[13],inactive
same,Potency,[14],inactive
same,Potency,[15],inactive
same,Potency,[16],inactive
same,Potency,[17],inactive
same,outcome,[18],inactive
same,outcome,[19],inactive
same,outcome,[20],inactive
Nc1nc(Cl)cc(Cl)n1,outcome,[1],inactive
same,outcome,[2],inactive
same,outcome,[3],inactive
same,Potency,[4],inactive
same,outcome,[5],inactive
same,outcome,[6],inactive
same,max response,[7],16.9%
same,Potency,[8],inactive
same,Potency,[9],inactive
same,outcome,[10],inactive
same,Potency,[11],inactive
same,Potency,[12],inactive
same,Potency,[13],inactive
same,Potency,[14],inactive
same,Potency,[15],inactive
same,Potency,[16],inactive
same,Potency,[17],inactive
same,outcome,[18],inactive
same,outcome,[19],inactive
same,outcome,[20],inactive
COc1cc(OC)cc(OC)c1,outcome,[1],inactive
same,outcome,[2],inactive
same,outcome,[3],inactive
same,Potency,[4],inactive
same,outcome,[5],inactive
same,outcome,[6],inactive
same,max response,[7],6.85%
same,Potency,[8],inactive
same,Potency,[9],inactive
same,outcome,[10],inactive
same,Potency,[11],inactive
same,Potency,[12],inactive
same,Potency,[13],inactive
same,Potency,[14],inactive
same,Potency,[15],inactive
same,Potency,[16],inactive
same,Potency,[17],inactive
same,outcome,[18],inactive
same,outcome,[19],inactive
same,outcome,[20],inactive
COCc1nnc(-c2ccc[n+]([O-])c2)n1-c1c(Cl)c(Cl)cc2[nH]c(=O)c(=O)[nH]c12,outcome,[1],inactive
same,outcome,[2],inactive
same,outcome,[3],inactive
same,Potency,[4],inactive
same,outcome,[5],inactive
same,outcome,[6],inactive
same,max response,[7],-6.51%
same,Potency,[8],inactive
same,Potency,[9],inactive
same,outcome,[10],inactive
same,Potency,[11],inactive
same,Potency,[12],inactive
same,Potency,[13],inactive
same,Potency,[14],inactive
same,Potency,[15],inactive
same,Potency,[16],inactive
same,Potency,[17],inactive
same,outcome,[18],inactive
same,outcome,[19],inactive
same,outcome,[20],inactive
O=c1c(O)c(O)c1=O,outcome,[1],inactive
same,outcome,[2],inactive
same,outcome,[3],inactive
same,Potency,[4],inactive
same,outcome,[5],inactive
same,outcome,[6],inactive
same,max response,[7],-0.875%
same,Potency,[8],inactive
same,Potency,[9],inactive
same,outcome,[10],inactive
same,Potency,[11],inactive
same,Potency,[12],inactive
same,Potency,[13],inactive
same,Potency,[14],inactive
same,Potency,[15],inactive
same,Potency,[16],inactive
same,Potency,[17],inactive
same,outcome,[18],inactive
same,outcome,[19],inactive
same,outcome,[20],inactive
CCCCc1ccc(Cl)cc1,outcome,[1],inactive
same,outcome,[2],inactive
same,outcome,[3],inactive
same,Potency,[4],inactive
same,outcome,[5],inactive
same,outcome,[6],inactive
same,max response,[7],8.05%
same,Potency,[8],inactive
same,Potency,[9],inactive
same,outcome,[10],inactive
same,Potency,[11],inactive
same,Potency,[12],inactive
same,Potency,[13],inactive
same,Potency,[14],inactive
same,Potency,[15],inactive
same,Potency,[16],inactive
same,Potency,[17],inactive
same,outcome,[18],inactive
same,outcome,[19],inactive
CC(C)OCCO,outcome,[1],inactive
same,outcome,[2],inactive
same,outcome,[3],inactive
same,Potency,[4],inactive
same,outcome,[5],inactive
same,outcome,[6],inactive
same,max response,[7],4.69%
same,Potency,[8],inactive
same,Potency,[9],inactive
same,outcome,[10],inactive
same,Potency,[11],inactive
same,Potency,[12],inactive
same,Potency,[13],inactive
same,Potency,[14],inactive
same,Potency,[15],inactive
same,Potency,[16],inactive
same,Potency,[17],inactive
same,outcome,[18],inactive
same,outcome,[19],inactive
same,outcome,[20],inactive
COC(=O)c1ccccc1Cl,outcome,[1],inactive
same,outcome,[2],inactive
same,outcome,[3],inactive
same,Potency,[4],inactive
same,outcome,[5],inactive
same,outcome,[6],inactive
same,max response,[7],2.48%
same,Potency,[8],inactive
same,Potency,[9],inactive
same,outcome,[10],inactive
same,Potency,[11],inactive
same,Potency,[12],inactive
same,Potency,[13],inactive
same,Potency,[14],inactive
same,Potency,[15],inactive
same,Potency,[16],inactive
same,Potency,[17],inactive
same,outcome,[18],inactive
same,outcome,[19],inactive
same,outcome,[20],inactive
